A selection: hits, their analogues and other compounds. The true share with any hit is near 5.7%.
JMJD2A Tudor inh – qHTS Assay for Inhibitors of JMJD2A-Tudor Domain; AID 504339, 2011; Lysine-specific demethylase 4A (Homo sapiens), O75164; hit rate 4.4% among 390,000; Potency, µM (top dose mostly 114 µM), for the others: at the highest dose activity change, negative = inhibition, most hits filed as inhibitors; AlphaScreen JMJD2A-Tudor / H3K4me3 peptide binding; note: potency is the fitted concentration of half-maximal effect; % is set by controls: 0 for no effect and ±100 for the full control effect; nearly all actives have a fitted effect of over 50% in size
PI5P4Ka inh – qHTS for Inhibitors of phosphatidylinositol 5-phosphate 4-kinase (PI5P4K); Phosphatidylinositol 5-phosphate 4-kinase type-2 alpha (Homo sapiens), P48426; PI5P4Kalpha enzyme, ADP-Glo luminescence, 60 min; hits give low values; max response, %; hit rate 1.2% among 330,000; active = max response of -50% or lower; inconclusive = between -30% and -50%; inactive = -30% or higher; note: value at the top dose of about 77 µM; % is set by controls: 0 for no effect and ±100 for the full control effect
Target sequence (P48426 whole entry, looked up): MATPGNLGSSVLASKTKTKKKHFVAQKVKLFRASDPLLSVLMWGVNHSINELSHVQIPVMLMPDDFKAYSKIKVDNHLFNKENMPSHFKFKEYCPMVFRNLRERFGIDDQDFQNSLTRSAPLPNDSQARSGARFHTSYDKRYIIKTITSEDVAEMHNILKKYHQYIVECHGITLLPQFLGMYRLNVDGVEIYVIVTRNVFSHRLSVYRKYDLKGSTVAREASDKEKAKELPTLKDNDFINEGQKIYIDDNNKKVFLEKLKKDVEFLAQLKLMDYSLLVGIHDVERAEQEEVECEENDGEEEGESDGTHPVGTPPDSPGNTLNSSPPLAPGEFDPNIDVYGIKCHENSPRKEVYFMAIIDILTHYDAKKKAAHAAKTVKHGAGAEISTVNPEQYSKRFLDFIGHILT
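Single end-point luminescence (ADP-Glo) quantified ADP from PI5P4Kalpha turnover; ATP 5 microM final, 1 h at RT, 0.1% CHAPS and 0.28 mM EGTA in HEPES pH 7.4.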
HP1b binding inh – HTS for Inhibitors of HP1-beta Chromodomain Interactions with Methylated Histone Tails; Chromobox protein homolog 1 (Homo sapiens), P83916; AlphaScreen HP1-beta / biotin-H3K9me3 peptide binding; Potency, µM (top dose mostly 114 µM), for inactives: top-dose activity change, negative = inhibition, hits mostly inhibitors; hit rate 0.56% among 390,000; note: potency is the fitted concentration of half-maximal effect; nearly all actives have a fitted effect of over 70% in size
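AlphaScreen: HP1-beta (50 nM) preformed 30 min with biotin-H3(1-18)K9me3 peptide (50 nM) in PBS pH 7.4, 0.01% Tween-20. Compound added for 30 min at RT, then streptavidin donor/nickel chelate acceptor beads (10 ug/mL) for 30 min.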
BAZ2B inh – qHTS Assay for Inhibitors of BAZ2B | Bromodomain adjacent to zinc finger domain protein 2B (Homo sapiens), Q9UIF8 | AlphaScreen BAZ2B-H3K14Ac peptide displacement | Potency, µM (highest dose often 114 µM), for inactives: top-dose activity change, negative = inhibition, actives largely listed as inhibitors | hit rate 4.4% among 360,000; note: potency is the fitted concentration of half-maximal effect; % is set by controls: 0 for no effect and ±100 for the full control effect; nearly all actives have a fitted effect of over 60% in size
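Protein-peptide AlphaScreen: BAZ2B 50 nM, b-H3K14Ac 50 nM, 1x PBS pH 7.4 + 0.01% Tween-20. Preincubation 30 min RT; cpd 30 min RT (top 110 uM); beads 20 min RT, light-protected.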
L3MBTL1 inh – qHTS Assay for the Inhibitors of L3MBTL1; Lethal(3)malignant brain tumor-like protein 1 (Homo sapiens), Q9Y468; Potency, µM (series often up to 57.1 µM), inactives show at the top dose activity, negative = inhibition, actives largely listed as inhibitors; AlphaScreen L3MBTL1–H3K9me1 peptide binding; hit rate 0.66% among 230,000; AID 485360, 2010; note: potency is the fitted concentration of half-maximal effect; % is set by controls: 0 for no effect and ±100 for the full control effect; nearly all actives have a fitted effect of over 60% in size
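First, the protein-peptide complex forms for 30 min at room temperature (L3MBTL1 50 nM, biotinylated H3K9me1 peptide 75 nM). Next, compounds are pin-transferred and incubated 30 min. Finally, AlphaScreen beads are added and read after 30 min.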
JMJD2E inh – qHTS Assay for Inhibitors of Human Jumonji Domain Containing 2E (JMJD2E). Lysine-specific demethylase 4E (Homo sapiens), B2RXH2. JMJD2E catalytic domain, FDH-coupled NADH fluorescence (FDH is formaldehyde dehydrogenase). Potency, µM (doses to about 57.1 µM), for inactives: top-dose activity change, negative = inhibition, actives largely listed as inhibitors. hit rate 1.6% among 230,000. AID 2147, 2009; active = well fitted inhibition curve with a large enough effect, not every such curve was filed as active; inconclusive = small, poorly fitted or top-dose-only effect, or another doubt; inactive = no such curve, though single readings can be large or run the other way;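 note: potency is the fitted concentration of half-maximal effect; 0% = wells with enzyme and -100% = buffer wells without enzyme; nearly all actives have a fitted effect of over 50% in size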
Target sequence (B2RXH2 1-337 limits assumed): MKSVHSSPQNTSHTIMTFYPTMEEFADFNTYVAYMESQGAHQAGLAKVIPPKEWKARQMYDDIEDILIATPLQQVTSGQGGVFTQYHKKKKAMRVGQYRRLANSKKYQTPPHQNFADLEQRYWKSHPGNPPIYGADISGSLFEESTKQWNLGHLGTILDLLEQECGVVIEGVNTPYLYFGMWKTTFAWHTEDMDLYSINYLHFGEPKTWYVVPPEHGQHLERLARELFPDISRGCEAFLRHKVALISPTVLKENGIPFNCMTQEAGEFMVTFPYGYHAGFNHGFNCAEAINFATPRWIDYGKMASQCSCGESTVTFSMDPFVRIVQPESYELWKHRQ
Starred values were filed as active, the others as inactive; ? = inconclusive; . = no result shown; [ ] = remark or other dose. Unless noted, calls come from the whole dose curve; as a rule, active = well fitted inhibition curve with a large enough effect; inconclusive = small, poorly fitted or top-dose-only effect; inactive = no such curve, though single readings can be large or run the other way.

SMILES | JMJD2A Tudor inh | PI5P4Ka inh | HP1b binding inh | BAZ2B inh | L3MBTL1 inh | JMJD2E inh
CCOc1cccc(C2C=C(c3ccc4c(c3)OCO4)NC(c3ccc(Cl)cc3)N2)c1O (stereo unspecified) | -9%[57.1 µM] | . | -9%[57 µM] | . | . | .
CN1CCN(C(=O)c2ccc3c(=O)n(Cc4ccco4)c(=S)[nH]c3c2)CC1 | 13µM* | . | 17% | -5% | . | -2%
O=C(CNC(=O)c1ccccc1Br)N/N=C/c1ccccc1O | -1%[57.1 µM] | 1 | 31% | -1% | -11% | 25µM*
CCOC(=O)c1cc2c(ccn2C)n1Cc1ccc(Cl)cc1 | 56µM* | 23 | -22% | 50µM* | -7% | ?
Cc1nc(N2CCCC2)ncc1C(=O)NCc1cccc(Cl)c1 | 4% | . | 20% | -4% | . | .
Cn1nnnc1Sc1ncnc2scc(-c3ccccc3C#N)c12 | -14% | . | . | . | . | .
CCCc1cc(C(=O)Cc2ccc(C(=O)OCC)o2)c(O)cc1O | ? | -30 | 5% | -38% | -4% | ?
N#Cc1ccccc1NC(=O)COC(=O)c1cccs1 | 3% | -2 | 31% | . | 3% | .
CCCN(CCC)S(=O)(=O)c1ccc(C(=O)Nc2nnc(CSC)o2)cc1 | 50µM* | -1 | -9% | ? | 5% | ?
S=c1[nH]nc(-c2ccc(Br)o2)n1Cc1ccccc1 | 32µM* | . | 2% | -37% | . | -14%
Cc1nn(C)c2c1c(C(F)(F)F)cc(=O)n2C(C)C(=O)NCCC(C)C (stereo unspecified) | -16% | . | 10% | -16% | . | .
Oc1c(C(c2cccs2)N2CCN(c3ccccc3)CC2)ccc2cccnc12 (stereo unspecified) | . | . | . | 40µM* | . | 7.9µM*
COc1ccc(-c2cn3cccnc3n2)cc1NC(=O)Cc1ccccc1 | 3% | . | 29%[57 µM] | -2% | . | .
O=C(Cn1c(=O)n(-c2cccc(Cl)c2)c(=O)c2sc3ccccc3c21)N1CCCC1 | -19% | . | 27% | -15% | . | .
O=C(Nc1cccc(Cl)c1)N1CC2CCCN2c2ccccc21 (stereo unspecified) | 14µM* | . | ? | 18µM* | . | .
Cn1cnnc1SCC(=O)c1cc2ccccc2oc1=O | 89µM* | . | -18% | ? | -5% | ?
N/C(=N\OC(=O)c1cc([N+](=O)[O-])ccc1Cl)c1ccccn1 | ? | -7 | 8% | ? | -12% | 1%
O=C(Nc1ccc(Cl)cc1)c1cc(S(=O)(=O)N2CCc3ccccc32)ccc1F | 2% | . | 14% | -5% | . | .
CCCNC(=O)c1nn2c(C(F)(F)F)cc(-c3ccccc3)nc2c1Cl | -17% | 8 | 26% | -2% | -3% | .
CC1=C(C(=O)OCc2ccccc2)C(c2ccccc2OS(=O)(=O)c2ccc([N+](=O)[O-])cc2)NC(=O)N1CCCC(=O)O (stereo unspecified) | ? | -64* | -12% | . | . | .
c1ccc(Oc2cccc(CN3CCCCC3)c2)cc1 | -12% | . | 10% | ? | . | 2%
CCn1c2ccccc2c2cc(NC(=O)CN(C)CC(=O)Nc3ccc(N4CCOCC4)cc3)ccc21 | ? | -3 | -17% | 28µM* | -9% | ?
O=[N+]([O-])c1cccc2c(S(=O)(=O)N3CCCCC3)cccc12 | ? | 0 | ? | 71µM* | . | .
CC1CCN(C(=O)CN(CCc2ccccc2)S(C)(=O)=O)CC1 | -7% | 0 | 29% | 6% | 8% | 1%
CCOc1ccc(NC(=O)Cn2c(=O)n(CCCCCC(=O)NCc3ccccc3)c(=O)c3sccc32)cc1 | 4% | . | 28% | -20% | . | .
SMILES | JMJD2A Tudor inh | PI5P4Ka inh | HP1b binding inh | BAZ2B inh | L3MBTL1 inh | JMJD2E inh
O=C(Nc1nc2c(F)cccc2s1)c1ccco1 | 1% | -4 | 44% | -4% | 11% | .
Cc1c(NC(=S)N/N=C/c2ccc([N+](=O)[O-])cc2O)c(=O)n(-c2ccccc2)n1C | 45µM* | ? | 29% | 14µM* | . | 10µM*
NCC(=O)Nc1cccc(-c2nn3c(=O)cc(N4CCNCC4)nc3s2)c1 | -21% | . | . | . | . | .
COc1ccc(C(=O)/C=C/c2ccc(OC)cc2OC)c(O)c1 | 18µM* | 4 | -19% | ? | -14% | 1%
CC(C)c1ccc2oc(-c3ccc(NC(=O)c4ncn[nH]4)cc3)nc2c1 | 40µM* | . | 12% | 35µM* | ? | ?
COc1cccc([C@@H]2Oc3ccc(Br)cc3C[C@H]2O)c1 | . | . | . | . | . | 14%
O=C(CSc1nc2cccnc2n1Cc1ccccc1)N1CCCC1 | 32µM* | -6 | ? | -3% | -5% | 4%
COc1ccc(C(=O)/C=C/c2cccs2)c(OC(=O)N2CCOCC2)c1 | -5% | 0 | 15% | -7% | 4% | 6%
CCC(CO)Oc1cc(NCc2cccc(O)c2)c2ncn(C(C)C)c2c1 (stereo unspecified) | -26% | -2 | 10% | . | -3% | .
Cc1cc(C)n(C(=O)/C=C/c2cccs2)n1 | 27% | 1 | 80% | 56µM* | 25% | -9%
COc1ccc(NC(=O)COC(=O)Cc2ccccc2[N+](=O)[O-])cc1OC | -10% | -13 | 42% | -17% | . | -15%
CN(C)c1cc(-c2ccc([N+](=O)[O-])cc2)oc(=O)c1Cl | -18% | 4 | 4% | -49% | -22% | -6%
COc1ccc(C2Nc3ccccc3C(=O)N2CCO)cc1COc1ccc(NC(C)=O)cc1 (stereo unspecified) | 79µM* | . | . | . | . | .
CSCC[C@H](NC(=O)N1CCn2c1nc1ccccc12)C(=O)NCc1ccco1 | 45µM* | -2 | ? | ? | . | .
CS(=O)(=O)C1=NSC2=NC(=O)/C(=C\c3ccc(OC(=O)c4ccco4)c(Br)c3)C(=N)N21 | ? | -73* | -5%[57 µM] | 56µM* | . | .
Cc1ccc(N/C=C2/Sc3ccccc3NC2=O)cc1 | -16% | -21 | 56% | -23% | 3% | -3%
CC(C)c1ccc(N(C(=O)c2snc(C(N)=O)c2N)C(C(=O)NCC2CCCO2)c2ccc(N(C)C)cc2)cc1 (stereo unspecified) | 18µM* | 3 | ? | 22µM* | . | .
CC(O)CN(Cc1cccc(Cl)c1)CC(C)O (stereo unspecified) | 3.5µM* | . | -25% | 56µM* | . | -16%
